This passage reports growth results from PubChem BioAssay (NCI).

Structures are written as SMILES. This is part of a sample that, as a whole, favours compounds with a hit. Of some 83,000 tested, about 20% had one in any assay.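 48-hour exposure, single concentration, 96-well plates; percent growth endpoint where 0 means no net growth. Active: below 10.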 Values without a mark were called inactive. The source made the active and inactive calls.

Test systems include DU-145 prostate; K-562 leukemia; MALME-3M melanoma; MDA-MB-231 breast; RXF 393 renal; SF-268 CNS; SF-295 CNS; SF-539 CNS; UACC-257 melanoma; M14 melanoma; HCT-15 colon; HT29 colon; SNB-75 CNS; SNB-19 CNS; U251 CNS; PC-3 prostate; SK-MEL-5 melanoma; UACC-62 melanoma; LOX IMVI melanoma; SK-MEL-28 melanoma.
Holding throughout (experiment): NCI-60 one-dose screen, 48 h (100 = growth as untreated, 0 = no growth, -100 = all killed)
Common to all, as to conditions: 10 µM unless noted

Take `O=S(=O)(Nc1ccc(F)cc1F)c1ccc(-c2cnc(C3CC3)o2)cc1`: the growth was 40.7% in the test on DU-145 prostate; 18.2% with K-562 leukemia; 34.8% in the test with MALME-3M melanoma; 53% in the test on MDA-MB-231 breast; -1.92% (active) in the test with RXF 393 renal; 44.6% in the test with SF-268 CNS. The growth was 30.7% in the test on SF-295 CNS; 1.19% (active) in the test on SF-539 CNS; 64% with UACC-257 melanoma; 4.25% (active) with M14 melanoma; 23.7% in the test on HCT-15 colon; 14% with HT29 colon. Further, the growth was -13.1% (active) with SNB-75 CNS; 46.5% with SNB-19 CNS; 26.6% in the test on U251 CNS; 42.5% in the test on PC-3 prostate; 6.16% (active) in the test on SK-MEL-5 melanoma; 27.4% in the test with UACC-62 melanoma. The values for the growth in the test with LOX IMVI melanoma and in the test on SK-MEL-28 melanoma were 41.5% and 63.5%, respectively.

`CC1=C([Se]CC(OC(=O)CC[Se]c2ccccc2)C(=O)NC(C)(C)C)C(=O)c2ccccc2C1=O` (stereo not given): the growth with DU-145 prostate was -94.8% (active); in the test on K-562 leukemia, -11.3% (active); in the test on MALME-3M melanoma, -57.2% (active); with MDA-MB-231 breast, -41.7% (active); in the test on RXF 393 renal, -87.5% (active); with SF-268 CNS, -88.9% (active). For the same molecule, the growth is -36.2% (active) in the test on SF-295 CNS; -99% (active) in the test with SF-539 CNS; -87.3% (active) in the test on UACC-257 melanoma; -77.8% (active) in the test with M14 melanoma; 4.43% (active) with HCT-15 colon; 5.28% (active) in the test on HT29 colon. The growth with SNB-75 CNS is -89.2% (active); with SNB-19 CNS it was -88.1% (active); in the test with U251 CNS, -36% (active); with PC-3 prostate it was -36% (active); in the test on SK-MEL-5 melanoma, -97.4% (active); with UACC-62 melanoma, -76.4% (active). Besides, the growth in the test with LOX IMVI melanoma is -0.738% (active); in the test with SK-MEL-28 melanoma it was -92.2% (active).

Regarding `Nc1nc2ccccc2c2c1S(=O)(=O)c1ccc(Cl)cc1C2=O`, the growth is 26.3% with DU-145 prostate; 11.5% in the test with K-562 leukemia; -21% (active) in the test with MALME-3M melanoma; 17.5% in the test on MDA-MB-231 breast; 10.2% with RXF 393 renal; 24.4% in the test on SF-268 CNS. Further, the growth was 31.8% in the test with SF-295 CNS; 11.2% with SF-539 CNS; 24.7% in the test with UACC-257 melanoma; 17.8% in the test on M14 melanoma; 1.95% (active) with HCT-15 colon; 7.01% (active) in the test on HT29 colon. Further, the growth in the test on SNB-75 CNS is 24.5%; with SNB-19 CNS, 48.8%; with U251 CNS, 11.9%; in the test with PC-3 prostate it was 16.5%; in the test on SK-MEL-5 melanoma it was 28.5%; in the test with UACC-62 melanoma it was 24.7%. Also, the growth in the test on LOX IMVI melanoma was 8.26% (active); in the test on SK-MEL-28 melanoma, 34.5%.

On to `CCOC(=O)c1ccc(NC(=O)c2nc(-c3cc(OC)c(OC)c(OC)c3)n(-c3ccc(Cl)cc3)n2)cc1`, for which the growth with DU-145 prostate was 102%; in the test on K-562 leukemia, 85.7%; in the test on MALME-3M melanoma it was 91.4%; in the test on MDA-MB-231 breast, 69.4%; in the test with RXF 393 renal, 86.3%; with SF-268 CNS, 84%. The growth in the test with SF-295 CNS was 96.9%; in the test with SF-539 CNS, 97%; in the test on UACC-257 melanoma, 96.5%; in the test with M14 melanoma, 97.6%; in the test with HCT-15 colon, 93.2%; with HT29 colon it was 89.9%. The growth in the test on SNB-75 CNS is 81%; with SNB-19 CNS it was 88.8%; in the test with U251 CNS it was 93.8%; with PC-3 prostate, 77.5%; with SK-MEL-5 melanoma, 63.6%; in the test on UACC-62 melanoma it was 77.7%. Moreover, the figures for the growth with LOX IMVI melanoma and in the test on SK-MEL-28 melanoma were 91.8% and 95%, respectively.

As to `C=CC[Se]C(=O)Cc1c(C)n(C(=O)c2ccc(Cl)cc2)c2ccc(OC)cc12`, the growth in the test with DU-145 prostate was -35.6% (active); with K-562 leukemia it was 25.9%; in the test on MALME-3M melanoma it was -23.4% (active); with MDA-MB-231 breast, -56% (active); with RXF 393 renal, -57.5% (active); with SF-268 CNS it was 15.3%. For the same molecule, the growth in the test with SF-295 CNS is -28.8% (active); in the test with SF-539 CNS it was -89.5% (active); in the test with UACC-257 melanoma, -34.8% (active); in the test with M14 melanoma, -35.4% (active); with HCT-15 colon, 6.96% (active); in the test on HT29 colon, 9.35% (active). Further, the growth is -68.6% (active) with SNB-75 CNS; -46% (active) in the test with SNB-19 CNS; -58.7% (active) with U251 CNS; -36% (active) with PC-3 prostate; -69.7% (active) in the test with SK-MEL-5 melanoma; -66.1% (active) with UACC-62 melanoma. Also, the results for the growth in the test with LOX IMVI melanoma and in the test with SK-MEL-28 melanoma were 7.91% (active) and -16% (active), respectively.

Take `O=C(NNC(=O)c1ccc(NC(=O)c2ccccn2)cc1)Nc1ccc([N+](=O)[O-])cc1`: the growth in the test on DU-145 prostate was 106%; in the test on K-562 leukemia, 107%; in the test on MALME-3M melanoma it was 98%; in the test on MDA-MB-231 breast it was 103%; with RXF 393 renal, 99.9%; with SF-268 CNS, 95.5%. Besides, the growth in the test with SF-295 CNS is 98.9%; in the test with SF-539 CNS, 60.9%; in the test with UACC-257 melanoma it was 106%; with M14 melanoma it was 100%; in the test with HCT-15 colon it was 100%; with HT29 colon, 110%. Further, the growth is 81.4% in the test with SNB-75 CNS; 83.6% in the test on SNB-19 CNS; 78.5% with U251 CNS; 94.5% in the test with PC-3 prostate; 102% with SK-MEL-5 melanoma; 94% in the test with UACC-62 melanoma. Further, the growth with LOX IMVI melanoma was 105%; with SK-MEL-28 melanoma, 99%.

In the case of `C=C1C(=O)O[C@H]2[C@H]1CC/C(COC(=O)/C=C\C(=O)NCc1ccc(Cn3c(=O)sn(CCI)c3=O)cc1)=C\CC[C@@]1(C)O[C@@H]21`, the growth in the test on DU-145 prostate was 34.4%; in the test on K-562 leukemia, 4.34% (active); in the test with MALME-3M melanoma, -30% (active); in the test with MDA-MB-231 breast it was 64.6%; in the test with RXF 393 renal, 11.6%; in the test on SF-268 CNS, 70.2%. Further, the growth in the test on SF-295 CNS was 105%; in the test on SF-539 CNS, 52%; in the test on UACC-257 melanoma it was 67.7%; with M14 melanoma, 36.2%; in the test on HCT-15 colon, 15.6%; in the test with HT29 colon, 26.3%. For the same molecule, the growth in the test on SNB-75 CNS is 99.1%; in the test on SNB-19 CNS, 99%; with U251 CNS it was 70%; with PC-3 prostate it was 69%; in the test with SK-MEL-5 melanoma it was 101%; in the test on UACC-62 melanoma it was 55.4%. The growth in the test on LOX IMVI melanoma was 14%; in the test on SK-MEL-28 melanoma, 40.4%.
